Measurements taken from PubChem BioAssay AID1445 (SRMLSC, 2008).
In all, about 220,000 compounds went through this assay and about 910 (0.41%) were called active.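 Rule for the calls: active = primary inhibition above the hit cutoff, then over 50% inhibition at one or more dose response concentrations (cut at about 23% in these data, passing the limit was not always enough); inconclusive = conflicting primary data, or primary hits not chosen for dose response; inactive = low primary inhibition, or under 50% at every dose.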 The sample as a whole holds a higher share of actives than the screen did. Potency and affinity values are given separately.

molecular target: Aminopeptidase N (Plasmodium falciparum (isolate 3D7)) (UniProt O96935); test: malaria alanyl aminopeptidase activity blockers – biochemical, fluorogenic H-Leu-NHMec substrate, 1536-well (AID 1445); settings: recombinant M1AAP, H-Leu-NHMec fluorogenic kinetic assay; at 30 µM, stronger effect = higher value unless noted;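 note: plate controls were DMSO full reaction for no effect and no enzyme background for full effect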
Sequence (O96935 whole entry, looked up): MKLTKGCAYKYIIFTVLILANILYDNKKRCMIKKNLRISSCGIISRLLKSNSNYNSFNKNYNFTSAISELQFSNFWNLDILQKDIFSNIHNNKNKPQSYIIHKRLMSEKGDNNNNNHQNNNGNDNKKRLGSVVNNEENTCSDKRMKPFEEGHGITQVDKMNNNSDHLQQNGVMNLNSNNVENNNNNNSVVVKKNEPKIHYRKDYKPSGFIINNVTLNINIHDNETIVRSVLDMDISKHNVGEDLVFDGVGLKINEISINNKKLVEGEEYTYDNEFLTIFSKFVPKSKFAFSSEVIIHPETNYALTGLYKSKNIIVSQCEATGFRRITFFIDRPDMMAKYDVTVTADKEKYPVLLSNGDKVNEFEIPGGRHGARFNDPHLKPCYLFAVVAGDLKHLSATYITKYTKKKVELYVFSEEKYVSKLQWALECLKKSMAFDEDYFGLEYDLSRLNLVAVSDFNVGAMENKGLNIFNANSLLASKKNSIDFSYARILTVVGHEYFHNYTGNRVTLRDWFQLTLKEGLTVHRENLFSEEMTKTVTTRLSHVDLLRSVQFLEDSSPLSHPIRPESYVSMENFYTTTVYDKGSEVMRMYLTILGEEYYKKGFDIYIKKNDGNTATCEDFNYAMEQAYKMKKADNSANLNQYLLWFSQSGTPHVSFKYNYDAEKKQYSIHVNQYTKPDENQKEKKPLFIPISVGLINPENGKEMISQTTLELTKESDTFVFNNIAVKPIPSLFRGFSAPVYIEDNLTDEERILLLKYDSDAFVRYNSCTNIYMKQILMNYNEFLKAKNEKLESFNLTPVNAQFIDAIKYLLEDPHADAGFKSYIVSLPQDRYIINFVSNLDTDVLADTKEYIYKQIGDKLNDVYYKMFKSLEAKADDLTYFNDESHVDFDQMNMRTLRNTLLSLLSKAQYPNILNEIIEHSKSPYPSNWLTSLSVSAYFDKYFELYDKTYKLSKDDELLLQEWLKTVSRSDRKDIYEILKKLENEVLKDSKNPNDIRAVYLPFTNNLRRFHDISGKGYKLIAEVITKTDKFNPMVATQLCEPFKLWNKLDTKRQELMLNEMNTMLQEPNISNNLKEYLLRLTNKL

inhibition, active:
O=C(O)c1c2c(nc3ccc(S(=O)(=O)N4CCC(C(=O)NC5CCCC5)CC4)cc13)CCCCC2 26.5%, C=CCOc1ccc(C2c3c(oc4ccccc4c3=O)C(=O)N2CCCN2CCOCC2)cc1 (centres undefined) 24.2%, CC(C(=O)Nc1ccc(S(=O)(=O)N2CCCC2)cc1)N1CCN(C(=O)c2ccco2)CC1 (centres undefined) 35.6%, Cc1ccc2c(c1)-c1c(cnn1CC(=O)N1CCCN(Cc3ccccc3F)C1)CO2 26.4%, CCCCC(CC)CNC(=O)C1CCCN(S(=O)(=O)c2cnc[nH]2)C1 (centres undefined) 24.2%

inhibition, inactive:
COc1ccc(C2c3ccc(O)cc3Oc3ncn(CCCO)c(=N)c32)cc1 (centres undefined) 8.86%, CCOc1cc(/C=C2\SC(=S)N(Nc3ccccc3)C2=O)ccc1O 14.7%, O=C(Nc1cccc2oc(=O)ccc12)c1ccc([N+](=O)[O-])cc1[N+](=O)[O-] 8.2%, CCO[C@@H]1OC(C(=O)N2CCOCC2)=C[C@H](c2ccc(C(F)(F)F)cc2)[C@H]1CCCO 2.16%, Cc1ccc(C(=O)N/N=C\c2ccc(-c3ccc(Cl)cc3)o2)cn1 8.72%, COc1ccccc1NS(=O)(=O)c1ccc(Cl)c(NC(=O)CN2C(=O)c3ccccc3C2=O)c1 11.8%, Cc1ccc(C2=NN(C(=O)CCCC(=O)O)C(c3ccco3)C2)cc1 (centres undefined) 7.5%, CC(=O)CC(c1ccc([N+](=O)[O-])cc1)c1c(O)c2ccccc2oc1=O (centres undefined) 0.61%, COc1ccc(N(C(=O)C(C)C)S(=O)(=O)c2ccc3c(c2)n(C)c(=O)n3C)cc1 4.01%, COc1ccc(Nc2nc3ccccc3nc2NS(=O)(=O)c2cccs2)cc1 10.1%, CCC(C)N1C(=O)/C(=C/c2c(NCCCOC(C)C)nc3c(C)cccn3c2=O)SC1=S (centres undefined) 10.2%, O=c1cc(-c2ccccc2)c2ccc(O)c(CN3CCCCC3)c2o1 11.4%, CCSc1ncc(Cl)c(C(=O)Nc2ccccc2)n1 2.17%, COC(=O)/C(C#N)=C/c1ccc(-c2ccc(S(N)(=O)=O)cc2)o1 -5.9%, O=S(=O)(Nc1ncnc2sc3c(c12)CCC3)c1ccc(Cl)s1 20%, Cc1[nH]c(=O)c(C#N)c2c1CSC(C)(C)C2 9.75%, CCc1nn(C(C)C(=O)NCCc2ccc(OC)c(OC)c2)c(=O)c2cc3occc3n12 (centres undefined) 10.4%, Cc1c(Cl)cnc(NC(=O)CSc2nncs2)c1Cl -1.74%, CC(=O)Nc1c(C(=O)c2ccccc2)oc2ccccc12 10.6%, O=C(O)C1C2C=CC(C2)C1C(=O)NCc1cccnc1 (centres undefined) 2.34%, COc1ccc(CCNC(=O)C(C)Sc2ccccc2)cc1OC (centres undefined) -0.82%, Cn1nc(-c2ccc(Cl)cc2)cc1NC(=O)CCCC(=O)O -1.87%, CCc1cccc(CC)c1NC(=S)NCCc1c(C)[nH]c2ccccc12 0.39%, COC(=O)c1c(C)oc(C)c1S(=O)(=O)N1CCCCC1 0.96%, O=C(NCCc1ccccc1)c1ccncc1 -0.47%, COc1cc(C(=O)OCC(=O)NCc2ccco2)cc(OC)c1OC 7.63%, Cn1cc([N+](=O)[O-])c(C(=O)NNC(=O)c2ccc([N+](=O)[O-])cc2)n1 1.97%, CC(=O)Nc1cccc(/C(C)=N/NC(=O)c2cc(-c3ccncc3)nc3ccccc23)c1 10.5%, COc1ccc2c(c1)C(=O)N(c1ccccc1OC)C(=O)C2(C)C 11.7%, Cc1ccc(C)n1NC(=O)c1ccc(O)cc1 17%, O=C1Nc2ccc(F)cc2C12Nc1ccccc1-c1nnc(SCc3ccccc3Cl)nc1O2 (centres undefined) 14.4%, CCOC(=O)CSc1nnc(Cc2ccccc2)n1CC1CCCO1 (centres undefined) 4.73%, O=C(COC(=O)Cc1ccc(S(=O)(=O)N2CCOCC2)s1)NCCc1ccccc1 5.27%, O=C(NCc1cccs1)C1CCN(S(=O)(=O)N2CCCC2)CC1 4.08%, COc1ccccc1/C=C/C(=O)NCC(=O)N/N=C/c1cc(Br)ccc1OC 22.4%, COCCn1c(SCc2cc(C(C)=O)ccc2OC)nc2cc(Cl)ccc2c1=O 2.27%, CS(=O)(=O)N1CCCC(C(=O)c2cccc(Cl)c2)C1 (centres undefined) -1.4%, COc1cc(/C=N/NC(=O)C2c3ccccc3Oc3ccccc32)ccc1O 3.49%, O=C1N(c2ccccc2)C[C@@H]2C[C@@H](c3cccs3)N3CCC[C@@]123 2.6%, Cc1ccc(S(=O)(=O)Nc2ccc3oc(=O)sc3c2)c(C)c1 21.7%, Cn1c(SCc2nc(-c3ccccc3)no2)nnc1-c1cccs1 -3.32%, O=C(c1ccc2c(c1)OCO2)C1CCCN(C2CCN(CCc3ccccc3)CC2)C1 (centres undefined) 6.4%, COc1ccc(NC(=O)C2C3C=CC(C3)C2C(=O)NCc2ccco2)cc1 (centres undefined) 4.82%, Cc1ccsc1C1NC(=O)c2c(sc3c2CCCC3)N1 (centres undefined) -10.2%, CCOc1ccc(C(=O)N[C@H](C(=O)Nc2ccc(OC)c(S(=O)(=O)N3CCOCC3)c2)C(C)C)cc1 2.14%, O=C(O)C1CCN(C(=O)CSc2nc3ccccc3s2)CC1 -1.91%, O=c1c2ccccc2nc(COc2ccccc2)n1/N=C/c1ccc(O)cc1O 19.8%, O=c1sc(/C=N/Nc2ccccc2)c(Cl)n1Cc1ccccc1 -3.08%, Cc1ccc(C(C(=O)NC(C)(C)C)N(Cc2cccs2)C(=O)c2ccc3c(c2)OCCO3)cc1 (centres undefined) 9.95%, COc1cccc(C2c3c(-c4ccccc4)n[nH]c3C(=O)N2c2ccc(C(=O)O)cc2)c1 (centres undefined) 8%, COc1cccc(OC)c1OCCNCCO 9.5%, CCCNC(=O)c1ccc2c(=O)n3c(-c4ccc(C)cc4)csc3nc2c1 10%, C/C(CC(=O)Nc1ccccc1)=N\NC(=O)COc1ccc(C)cc1Br 2.81%, Cc1ccc(NC(=O)CN2C(=O)S/C(=C\c3ccc(-c4cccc(C(=O)O)c4C)o3)C2=O)cc1C 8.24%, COc1ccc2nc(SCC(=O)N3CCCCCC3)c(C#N)cc2c1 6.08%, O=C(O)CSc1cc(C(=O)c2cc(F)ccc2O)cn2c(=O)c3c(-c4ccccc4)csc3nc12 21.3%, CS(=O)(=O)N1CCC(C(=O)NCc2ccc(F)cc2)CC1 12.5%, NC(=O)c1cccc(CC(=O)c2ccccc2)c1 8.26%, Cc1cc(NS(=O)(=O)c2ccc(Nc3nc(-c4sc(N)nc4C)cs3)cc2)no1 17.9%, CCOC(=O)CSc1ccc(S(=O)(=O)N2CCCC2)cc1[N+](=O)[O-] -0.65%, COC(=O)c1c(NC(=O)COC(=O)c2ccccc2O)sc2c1CCCCC2 2.42%, CC(NC(=O)COc1ccc(N(C)S(=O)(=O)c2ccccc2)cc1)c1ccccc1 (centres undefined) 1.27%, Cc1ccc(-c2ccc(=O)n(CC(=O)Nc3cccc(C(=O)N4CCN(C)CC4)c3)n2)cc1 6.7%, NNC(=O)c1cc2c(s1)-c1cc(Cl)ccc1SC2 3.34%, CC(C)(C)n1nnnc1C(c1cccs1)N1CCN(Cc2ccc3c(c2)OCO3)CC1 (centres undefined) 3.23%, O=C(Cn1cnc2ccccc21)N/N=C/c1ccccc1[N+](=O)[O-] -4.86%, CCOC(=O)N1CCN(c2cc(=O)n(-c3ccccc3Cl)c(=O)[nH]2)CC1 -0.91%, Cc1cc(C(=O)N2CCC(C)CC2)on1 9.58%, CN1CCc2c(OCc3ccc(F)cc3)cccc2C1=O 3.15%, Cc1nn(-c2ccccc2)c(Cl)c1/C=C1\C(=O)N(C)C(=S)N1C 5.11%, CC1CCc2cccc3c2N1c1cc(C#N)c(C#N)cc1O3 (centres undefined) -3.31%, CN(C)c1ccc(NC(=O)c2sc(SCC(=O)Nc3ccc(Br)cc3)nc2N)cc1 4.44%, CC(C)CN1C(=O)/C(=C/c2c(N3CCc4ccccc4C3)nc3ccccn3c2=O)SC1=S 2.88%, COc1ccc(NC(=O)C2CCN(S(=O)(=O)c3cccc4cccnc34)CC2)cc1OC 2.6%, CCOC(=O)c1c(NC(=O)CSc2nnc(C)c(=O)[nH]2)sc(C)c1C 6.77%, COC(=O)c1ccc(CSc2nc3c(c(=O)n2-c2ccccc2)SCC3)o1 5.07%, Cc1cc(NC(=O)CSc2nnc(-c3ccncc3)n2-c2ccccc2)no1 10.6%, CCOc1cc(/C=C(/C#N)c2nc3ccccc3[nH]2)ccc1Oc1ccc([N+](=O)[O-])cn1 1.44%, COc1ccc(N2CCN(C(=O)CN3C(=O)C4CC=CCC4C3=O)CC2)cc1 (centres undefined) -0.46%, CC1C/C(=N/Nc2ccc([N+](=O)[O-])cc2[N+](=O)[O-])CC(C)(C)C1 (centres undefined) -1.42%, CCOC(=O)COc1cc2oc(=O)cc(C)c2cc1[N+](=O)[O-] 1.36%, CO/N=C/C(=N\Nc1ccc(OC)cc1)C(=O)c1ccc(OC)cc1 12%, Cc1nnc(SCC(=O)Nc2sc3c(c2C(N)=O)CCCC3)[nH]c1=O 11.5%, O=C(N/N=C/c1ccc([N+](=O)[O-])o1)c1cc2c(ccc3ccccc32)o1 5.62%, O=C(N/N=C\c1cccnc1)C1c2ccccc2Oc2ccccc21 3.5%, O=C(CSc1ccccc1)Nc1ccc(S(=O)(=O)Nc2ncccn2)cc1 3.64%, O=c1c2cc(Cl)ccc2nc(-c2ccccc2)n1O 3.06%, CCN(CC)CCCNC(=O)c1ccc(N2CCCCC2)c(NS(=O)(=O)c2ccc(C)cc2)c1 -3.11%, Oc1ccc(Cl)cc1C=Nc1ccccc1Br 1.39%
